Where a chain is given by its changes, count along the chain named. The full ranking holds about 16,000 sequences; the median of “ka relative to ugcaugu” is about 0.0091, and the highest 2% start at about 0.032. Shown is part of a subset that was picked to be rich in the highest values.

Results on twelve molecules are retold here after publication PMC9911399, “Two distinct binding modes provide the RNA-binding protein RbFox with extraordinary sequence specificity”.

Sequences and labels used below:
T1: RBFOX1 RRM (Homo sapiens, UniProt Q9NWB1 109-208)
T1 sequence: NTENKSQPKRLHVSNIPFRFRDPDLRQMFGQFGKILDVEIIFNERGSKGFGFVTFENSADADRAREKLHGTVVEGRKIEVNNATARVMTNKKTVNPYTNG

B1: CGGGAGC (DNA:RNA)
RNA: GGGAGACCGGAAUUCAGAUUGUCCCGGGAGCUUAAAUCCCGUCGUAGCCACCA
DNA 1: CAATCTGAATTCCGGTCTCCC
DNA 2: TGGTGGCTACGACGGGATT
B2: GGGGAGC (DNA:RNA)
RNA: B1 RNA with C25G
DNA 1: CAATCTGAATTCCGGTCTCCC
DNA 2: TGGTGGCTACGACGGGATT
B3: GGAGAGC (DNA:RNA)
RNA: B1 RNA with C25G, G27A
DNA 1: CAATCTGAATTCCGGTCTCCC
DNA 2: TGGTGGCTACGACGGGATT
B4: GGGAAGC (DNA:RNA)
RNA: B1 RNA with C25G, G28A
DNA 1: CAATCTGAATTCCGGTCTCCC
DNA 2: TGGTGGCTACGACGGGATT
B5: GGAACUU (DNA:RNA)
RNA: B1 RNA with C25G, G27A, G28A, A29C, G30U, C31U
DNA 1: CAATCTGAATTCCGGTCTCCC
DNA 2: TGGTGGCTACGACGGGATT
B6: GGAGCUU (DNA:RNA)
RNA: B1 RNA with C25G, G27A, A29C, G30U, C31U
DNA 1: CAATCTGAATTCCGGTCTCCC
DNA 2: TGGTGGCTACGACGGGATT
B7: GGGAACU (DNA:RNA)
RNA: B1 RNA with C25G, G28A, G30C, C31U
DNA 1: CAATCTGAATTCCGGTCTCCC
DNA 2: TGGTGGCTACGACGGGATT
B8: CGGAAGC (DNA:RNA)
RNA: B1 RNA with G28A
DNA 1: CAATCTGAATTCCGGTCTCCC
DNA 2: TGGTGGCTACGACGGGATT
B9: GGAAGCU (DNA:RNA)
RNA: B1 RNA with C25G, G27A, G28A, A29G, G30C, C31U
DNA 1: CAATCTGAATTCCGGTCTCCC
DNA 2: TGGTGGCTACGACGGGATT
B10: CGGAGCU (DNA:RNA)
RNA: B1 RNA with G28A, A29G, G30C, C31U
DNA 1: CAATCTGAATTCCGGTCTCCC
DNA 2: TGGTGGCTACGACGGGATT
B11: CGGAACU (DNA:RNA)
RNA: B1 RNA with G28A, G30C, C31U
DNA 1: CAATCTGAATTCCGGTCTCCC
DNA 2: TGGTGGCTACGACGGGATT
B12: GGGAGCU (DNA:RNA)
RNA: B1 RNA with C25G, G28A, A29G, G30C, C31U
DNA 1: CAATCTGAATTCCGGTCTCCC
DNA 2: TGGTGGCTACGACGGGATT

The target of this experiment is T1, RBFOX1 RRM. Description: EMSA; HiTS-Eq, 1 nM pool, 10 min; buffer printed only for the single-RNA assays: 10 mM Tris pH 7.5, 150 mM NaCl, 3.4 mM EDTA, 0.001% NP-40, 30 C. The settings on record: tags: His6 N-terminal (pET28a); label: 5' 32P. In outline: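 Purified RbFox RRM, wild type or mutant, was incubated for 10 min in 50 µL with 1 nM of a 5′-radiolabelled RNA pool carrying 7 randomized nucleotides, whose flanks were annealed to DNA oligonucleotides, over a series of increasing protein concentrations. Unbound RNA was resolved on 8% native PAGE, cut out, reverse-transcribed, barcoded by PCR and sequenced on an Illumina HiSeq 2500. Relative association constants were derived from changes in read counts for each RNA species versus the control reaction and normalised to the cognate motif.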
For orientation: A gel shift assay detects complexes by their altered migration in electrophoresis.
With B1, the binding signal is 0.0286 KA relative to UGCAUGU.
Next, B2: 0.0326 KA relative to UGCAUGU; B3: 0.0169 KA relative to UGCAUGU; B4: 0.036 KA relative to UGCAUGU.
On to B5, for which the binding signal was 0.0138 KA relative to UGCAUGU.
The value for B6 was 0.0232 KA relative to UGCAUGU.
The value for B7 was 0.0404 KA relative to UGCAUGU; that for B8 was 0.0209 KA relative to UGCAUGU; that for B9 was 0.0135 KA relative to UGCAUGU.
The value for B10 was 0.0245 KA relative to UGCAUGU; that for B11 was 0.0254 KA relative to UGCAUGU.
On to B12, for which the binding signal was 0.035 KA relative to UGCAUGU.
